Data from PubChem BioAssay (EPA / NIEHS).
Calls of active or inactive are those of the source. The calls were made as follows: active = hit-call score of the fitted dose curve at least 0.9, where 1 is the maximum; inactive = score below 0.9.

Assay: ATG_Oct_MLP_CIS: Attagene CIS-FACTORIAL HepG2 Assay for human Octamer-Binding Transcription Factor (Oct) (AID 2282993)
Conditions: HepG2 Attagene cis-factorial Oct reporter, mRNA; actives raise or lower the signal
Procedure: ATG_CIS is a cell-based, multiplexed-readout assay that uses HepG2, a human liver cell line, with measurements taken at 24 hours after chemical dosing in a 24-well plate.ATG_Oct_MLP_CIS is one of 52 assay component(s) measured or calculated from the ATG_CIS assay. It is designed to make measurements of mRNA induction, a form of inducible reporter, as detected with fluorescence intensity signals by Reverse transcription polymerase chain reaction (RT-PCR) and Capillary electrophoresis technology.Data from the assay component ATG_Oct_MLP_CIS was analyzed into 1 assay endpoint. This assay endpoint, ATG_Oct_MLP_CIS, was analyzed with bidirectional fitting relative to DMSO as the negative control and baseline of activity. Using a type of inducible reporter, measures of mRNA for gain or loss-of-signal activity can be used to understand the reporter gene at the transcription factor-level as they relate to the gene POU2F1. Furthermore, this assay endpoint can be referred to as a primary readout, because this assay has produced multiple assay endpoints where this one serves a reporter gene function. To generalize the intended target to other relatable targets, this assay endpoint is annotated to the dna binding intended target family, where the subfamily is POU domain protein.
Human liver HepG2 cells are transiently transfected with multiple reporter transcription units (MRTUs) in 6-well plates using FuGene 6 reagent (Roche; 3 ml FuGene/1 mg DNA). The MRTU constructs are regulated by a cis-regulating element (promoter). […] A major difference between the CIS and TRANS system is that in CIS activities of endogenous TFs are measured, whereas the TRANS assay evaluates changes in activities of exogenous, chimeric NR-Gal4 proteins. […] At the end of 24 hour incubation, total RNA was isolated using TriZol reagent (Invitrogen). The isolated RNA is then reverse-transcribed using oligo(dT) primer and Mo-MLV reverse transcriptase (Invitrogen) with DNAse I (Ambion) treatment for 30 min. The one-tenth of the produced cDNA was amplified by PCR using Taq DNA polymerase (Invitrogen) and two reporter sequence-specific primers. The PCR products were fluorescently labeled by primer extension with 6-arboxyfluorescein (6-FAM) 5'-labeled reporter sequence-specific primer (2 min at 95 C, 20 s at 68 C and 10 min at 72 C) and these products were digested with 5U of HpaI (New England Biolabs) for 2h at 37 C. The fragments were purified using Qiaquick PCR columns (Qiagen), analyzed on an ABI 3130xL genetic analyzer (Applied Biosystems) with peak positions identified by using a set of X-rhodamine (ROX)-labeled MapMarker1000 molecular weight standards (BioVentures). The raw capillary electrophoresis data was processed using Attagraph software (Attagene).

With COc1ccc(C=O)cc1OC as the compound, how does the outcome read?
The outcome was “inactive”.

With Nc1ccc(N=Nc2ccc(-c3ccc(N=Nc4c(S(=O)(=O)O)cc5cc(S(=O)(=O)O)c(N=Nc6ccccc6)c(O)c5c4N)cc3)cc2)c(N)c1 as the compound, how does the outcome read?
The outcome was “inactive”.

For O=c1[nH]c(=O)[nH]c(=O)[nH]1, which outcome is on record?
The outcome was “inactive”.

Which AC50 does the source give for C(=NC1CCCCC1)=NC1CCCCC1 here?
Its AC50 is 5.24 µM (active).

For O=C(O)C(Cl)(Cl)Cl, which outcome is on record?
The outcome was “inactive”.

Which AC50 does the source give for O=C(Nc1ccc2[nH]ccc2c1)c1cc2cc(F)ccc2n1Cc1cccc(F)c1 here?
Its AC50 is 11 µM (active).

Which AC50 does the source give for CC(=O)c1cc(C(C)(C)C)cc2c1CCC2(C)C here?
Its AC50 is 68.3 µM (active).

With COc1ccc(C=O)cc1 as the compound, how does the outcome read?
Its outcome is “inactive”.

With CCOP(=S)(OCC)SCCS(=O)(=O)CC as the compound, how does the outcome read?
Its outcome is “inactive”.

For CCN(CC)C(=O)Cl, which outcome is on record?
Its outcome is “inactive”.

Which outcome does the source give for COP(=S)(OC)Oc1ccc(S(=O)(=O)N(C)C)cc1 here?
The outcome was “inactive”.

For CCOP(OCC)OCC, which outcome is on record?
Its outcome is “inactive”.

For C=CC(=O)N(C)C, which outcome is on record?
Its outcome is “inactive”.

Which AC50 does the source give for COP(=O)(OC)O/C(=C\Cl)c1cc(Cl)c(Cl)cc1Cl here?
The AC50 was 27.6 µM (active).

For NC(=O)O, which outcome is on record?
The outcome was “inactive”.

Which outcome does the source give for CCOC(=O)Nc1cccc(OC(=O)Nc2ccccc2)c1 here?
Its outcome is “inactive”.

With COP(=S)(OC)Oc1ccc(Sc2ccc(OP(=S)(OC)OC)cc2)cc1 as the compound, how does the outcome read?
Its outcome is “inactive”.

Which outcome does the source give for CC(=O)C=C(C)C here?
Its outcome is “inactive”.

Which outcome does the source give for O=CC=O here?
Its outcome is “inactive”.

For CCC(=O)c1ccccc1, which outcome is on record?
The outcome was “inactive”.

Which outcome does the source give for O=[N+]([O-])c1ccc(O)c([N+](=O)[O-])c1 here?
Its outcome is “inactive”.

Which outcome does the source give for Cc1ccccc1C(=O)Nc1cccc(OC(C)C)c1 here?
Its outcome is “inactive”.

Which outcome does the source give for CCOC(=O)CP(=O)(OCC)OCC here?
Its outcome is “inactive”.

With CCN1CCC2(CC1)COc1cc3c(cc12)N(C(=O)c1ccc(-c2ccc(-c4nnc(C)o4)cc2C)cc1)CC3 as the compound, how does the outcome read?
Its outcome is “inactive”.

With COP(=O)(OC)OC as the compound, how does the outcome read?
Its outcome is “inactive”.

Which outcome does the source give for CCCCCCCCSC(=O)Oc1cc(Cl)nnc1-c1ccccc1 here?
Its outcome is “inactive”.

Which AC50 does the source give for Nc1ccc(-c2ccc(N)c(Cl)c2)cc1Cl here?
The AC50 was 5.49 µM (active).

Which AC50 does the source give for O=C(c1ccccc1)C(Cl)Cl here?
The AC50 was 25.3 µM (active).

With N#CCc1ccc(Cl)cc1 as the compound, how does the outcome read?
Its outcome is “inactive”.

With CCC(=O)C(CC(C)N(C)C)(c1ccccc1)c1ccccc1 (stereo not given) as the compound, how does the outcome read?
Its outcome is “inactive”.

With Nc1cccc2ccccc12 as the compound, how does the outcome read?
Its outcome is “inactive”.

Which outcome does the source give for [O-][Cl+2]([O-])O here?
The outcome was “inactive”.

With CN(CCCC(=O)c1cccnc1)N=O as the compound, how does the outcome read?
The outcome was “inactive”.

Which outcome does the source give for O=P(O)(O)CN(CP(=O)(O)O)CP(=O)(O)O here?
Its outcome is “inactive”.

With Oc1ccc(-c2ccccc2)cc1 as the compound, how does the AC50 read?
The AC50 was 73.8 µM (active).

With CCOP(=S)(OCC)Oc1ccc(S(C)=O)cc1 (stereo not given) as the compound, how does the outcome read?
The outcome was “inactive”.

For COc1cccc(C=O)c1, which outcome is on record?
Its outcome is “inactive”.

For C=CC(=O)OCCCCCC(C)C, which outcome is on record?
The outcome was “inactive”.

Which AC50 does the source give for CC(C)(C)c1cc(O)ccc1O here?
Its AC50 is 129 µM (active).

Which outcome does the source give for BrCCBr here?
The outcome was “inactive”.
